Screening data: PubChem, The Scripps Research Institute Molecular Screening Center
ssDAF-12 act – activators of S. stercoralis DAF-12 nuclear receptor; HEK293 ssDAF-12/GRIP1 lit1-tk-luc reporter, luminescence; % of 3 µM dafachronic acid response; activation, % at 6.8 µM; 370,000 tested, 1% active; AID 652126;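 active = activation above the mean over all tested compounds plus 3 SD, cut at about 0.9% in these data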;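 also: 0% = DMSO-only wells and 100% = 3 µM delta7-dafachronic acid wells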
hcDAF-12 act – H. contortus DAF-12 activation, primary screen; activation, % at 6.8 µM; AID 652067; HEK293 hcDAF-12 lit1-tk-luc reporter, luminescence; 0% DMSO, 100% Δ7-dafachronic acid; 370,000 tested, 1.4% active;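 active = activation above the mean of all tested compounds plus 3 SD, cut at about 5.5% in these data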;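 also: 100% = response to 3 µM Δ7-dafachronic acid high control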
DAX1 inh-1 – blocks DAX1 repression of SF-1 activated StAR promoter | HEK293T StAR-luciferase reporter, SF-1/DAX-1 repression relief | inhibition, % at 6.8 µM | 370,000 tested, 1.1% active;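 active = inhibition above the mean over all tested compounds plus 3 SD, cut at about 3.6% in these data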;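 also: 0% = DAX-1 cells with DMSO and 100% = cells lacking DAX-1 with DMSO; higher inhibition means more luminescence from relief of DAX-1 repression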
DAX1 inh-2 – inhibits human nuclear receptor DAX1; HEK293 Gal4-DAX1 luciferase reporter, luminescence; inhibition, % at 6.75 µM; 340,000 tested, 0.99% active; P51843;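 active = inhibition above the mean over all tested compounds plus 3 SD, cut at about 4.2% in these data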;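 also: 0% = DAX1-transfected cells with DMSO and 100% = empty-vector control cells with DMSO; inhibition shows as a rise in luminescence from relieved DAX1 repression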
Target sequence (P51843 207-470 limits assumed): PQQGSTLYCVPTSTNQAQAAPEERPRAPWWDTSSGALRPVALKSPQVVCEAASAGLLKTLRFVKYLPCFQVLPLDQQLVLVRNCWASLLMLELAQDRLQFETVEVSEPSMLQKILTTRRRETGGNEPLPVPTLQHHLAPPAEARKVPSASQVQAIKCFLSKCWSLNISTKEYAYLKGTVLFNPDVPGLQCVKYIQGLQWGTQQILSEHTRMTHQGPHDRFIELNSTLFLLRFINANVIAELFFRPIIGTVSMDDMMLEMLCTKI
hgDAF12 agonist – hgDAF-12 agonism, primary luciferase screen. activation, % at 6.8 µM. HEK293 GAL4-hgDAF12 UAS-luciferase reporter, agonist luminescence; normalized to butyrate control. AID 687014. 370,000 tested, 1.8% active;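 active = activation above a cutoff set at the mean of all screened compounds plus 3 SD, cut at about 10% in these data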;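 also: 0% = DMSO wells and 100% = sodium butyrate wells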
Active calls of the source: *; nt = not tested or not shown. The list is not random: actives were taken first. Their share in the collection is about 4.1%.

SMILES	ssDAF-12 act	hcDAF-12 act	DAX1 inh-1	DAX1 inh-2	hgDAF12 agonist
CCOc1ccc(CN(C)CC(=O)Nc2cc(C)c(C)cc2[N+](=O)[O-])cc1	-1.3	0.0	0.3	0.4	2.5
CCCCNS(=O)(=O)/C=C/c1ccccc1CCNC(=O)OC(C)(C)C	-1.3	-2.0	-1.6	nt	0.9
COc1ccc(NC(=O)O/N=C/c2ccc(Br)cc2)cc1	-0.9	0.1	0.3	1.5	5.5
O=C(CSc1nnc(-c2cnccn2)n1-c1ccccc1)c1ccccc1Br	-1.0	-1.4	0.1	nt	2.3
O=C(COc1cc(F)ccc1[N+](=O)[O-])Nc1ccc2c(c1)OCO2	-0.7	-0.3	-1.1	0.4	1.9
Nc1[nH]c(C(=O)c2ccccc2)c(-c2ccc(O)cc2)c1C(=O)NCCc1c[nH]c2ccccc12	-1.9	-0.6	nt	nt	-2.9
Cc1ccccc1/C=C/C1=NCCN1	1.2*	-0.1	-0.9	-1.3	-4.1
O=C(O)c1nccnc1C(=O)NCCc1c[nH]c2ccccc12	-0.2	5.6*	0.3	1.4	-0.6
O=C1C(=Cc2cccn2-c2ccccc2)C(=O)c2ccccc21	1.0*	2.2	0.2	-1.0	5.2
O=C(Nc1ccc(F)c(Cl)c1)c1ccc2c(c1)OCO2	0.3	6.2*	2.3	2.6	10.7*
COc1cccc(CN2CCN(Cc3cc(OC)c(OC)c(OC)c3)CC2)c1OC	1.3*	4.0	-0.2	-2.4	1.6
O=C(NC(=S)Nc1ccc(N2CCOCC2)cc1)c1cccs1	0.6	3.6	4.0*	3.0	12.1*
COC(=O)C/C(C)=N/Nc1ccc(S(=O)(=O)N2CCCC2)cc1[N+](=O)[O-]	-1.1	-2.4	0.0	4.5*	-3.6
O=C(O)Cn1c(=S)sc2ccccc21	1.0*	2.4	1.4	0.7	2.0
COc1ccc(Cl)cc1C(=O)N/N=C/c1ccc(N2CCOCC2)cc1	-1.1	-0.2	-0.2	-1.8	-0.5
c1ccc2[nH]c(-c3ccncc3)nc2c1	-0.3	0.1	-0.2	0.5	2.9
O=c1oc2ccccc2cc1-c1cn2ccccc2n1	-0.1	3.5	0.1	-3.7	6.8
N#CCCCc1cn(-c2cccc(-c3noc4c3C(=O)N(CC(=O)N3CCOCC3)CC4)c2)nn1	-0.5	0.2	-0.7	nt	0.1
CCOc1ccc(Cn2nnc(C(=O)NCCc3ccccc3)c2N)cc1	-0.9	-1.7	0.8	4.4*	7.1
COc1ccc(OCC(=O)N2CCc3ccccc32)c([N+](=O)[O-])c1	0.2	5.6*	3.6	2.0	5.0
COC(=O)c1ccc(NC(=O)COC(=O)C2CC(=O)N(Cc3ccccc3)C2)cc1 (stereo not given)	-1.5	0.2	-0.2	4.2*	1.0
CCCCN(C(=O)c1oc2ccc(OCC)cc2c1C)c1c(N)n(CC(C)C)c(=O)[nH]c1=O	-0.8	1.9	4.2*	0.0	-0.1
COc1cccc(-c2csc(NC(C)=O)n2)c1	-0.7	-0.2	0.8	1.4	10.6*
Cc1nc2c(-c3ccc(F)cc3)cnn2c2c1CCC2	0.2	5.7*	1.2	0.5	0.9
COc1ccc(NC(=O)CCCn2c(=O)oc3ccccc32)cc1Cl	0.8	6.4*	0.7	3.0	7.1
SMILES	ssDAF-12 act	hcDAF-12 act	DAX1 inh-1	DAX1 inh-2	hgDAF12 agonist
Cc1noc(C)c1C(C)C1=CCCCC1 (stereo not given)	-1.3	-1.9	-0.9	nt	3.9
C=CCc1cc(/C=N/n2cnnc2)cc(OCC)c1O	-0.9	-0.4	0.5	1.1	0.6
CC(C)C1C(=O)N(Cc2cn(CC3CCCCC3)nn2)CCS(=O)(=O)N1Cc1ccc(-c2ccc(Cl)nc2)cc1 (stereo not given)	-0.8	0.4	4.4*	0.8	-1.8
Cc1ccc(C2=NOC(=O)/C2=C\c2ccc(C)o2)cc1	-1.2	0.4	-0.1	5.8*	-1.2
CC(=O)c1ccc(-c2nnc(CCC(=O)N(C)Cc3cccc4cnccc34)o2)s1	-1.1	-1.3	-0.9	0.7	-1.0
COc1ccc(/C(O)=C2/C(=O)C(=O)N(c3ccccn3)C2c2ccc(C(C)C)cc2)cc1 (stereo not given)	0.6	4.0	1.6	1.5	13.2*
Cc1ccc(-c2nnc(CCC(=O)N(C)Cc3nccs3)o2)s1	1.9*	3.3	0.1	0.3	4.0
COC(=O)c1cc2c(c3c4cc(OC)ccc4n(C(=O)c4ccccc4)c13)C(=O)N(Cc1ccco1)C2	-1.3	-2.7	-4.1	nt	-8.1
